# Data taken from paper PMC7862700, “An all-to-all approach to the identification of sequence-specific readers for epigenetic DNA modifications on cytosine”.
# Experiments:
# Assay in all cases: DAPPL (digital affinity profiling via proximity ligation, sequencing); 10 mM Tris-HCl pH 7.5, 50 mM NaCl, 1 mM DTT, 4% glycerol, room temperature, 30 min; GST-TFs on glutathione beads, 16-mer random dsDNA library, 0.1% formaldehyde crosslink after washing; high values mean tight binding
# Settings in all cases: protein: recombinant; tags: N-terminal GST; dsDNA, one strand shown
# FLI1 = molecular target: T1, FLI1 (Homo sapiens, UniProt Q01543 1-452)
# T1 sequence: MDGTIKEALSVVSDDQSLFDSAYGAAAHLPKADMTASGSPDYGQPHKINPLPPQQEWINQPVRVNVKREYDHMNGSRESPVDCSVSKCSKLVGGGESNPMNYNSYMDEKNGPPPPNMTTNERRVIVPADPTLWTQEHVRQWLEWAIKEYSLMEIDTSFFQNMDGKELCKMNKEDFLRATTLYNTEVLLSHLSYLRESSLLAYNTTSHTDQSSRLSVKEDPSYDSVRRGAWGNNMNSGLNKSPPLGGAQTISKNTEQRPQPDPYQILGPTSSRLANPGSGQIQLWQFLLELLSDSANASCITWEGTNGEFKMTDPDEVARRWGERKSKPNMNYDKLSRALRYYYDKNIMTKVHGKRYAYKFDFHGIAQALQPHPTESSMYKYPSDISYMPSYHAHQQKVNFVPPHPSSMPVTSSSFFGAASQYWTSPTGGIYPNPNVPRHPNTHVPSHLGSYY
# How it was run: (§1)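 A tag-only sample was pooled with DNA-barcoded human transcription factors that had been expressed in yeast as GST fusions and captured on glutathione beads. The pools were incubated for 30 min at room temperature with 200 nmole of a random double-stranded 16-mer DNA library in Tris/NaCl/DTT/glycerol buffer, then washed, crosslinked with 0.1% formaldehyde, proximity-ligated (BsaI/T4 ligase, 1 h, 37 °C), PCR-amplified and sequenced on an Illumina NextSeq500. Binding signal is each hexamer's read frequency for a factor divided by its frequency for the tag-only sample.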
# ELK1 = molecular target: T2, ELK1 (Homo sapiens, UniProt P19419 1-428)
# T2 sequence: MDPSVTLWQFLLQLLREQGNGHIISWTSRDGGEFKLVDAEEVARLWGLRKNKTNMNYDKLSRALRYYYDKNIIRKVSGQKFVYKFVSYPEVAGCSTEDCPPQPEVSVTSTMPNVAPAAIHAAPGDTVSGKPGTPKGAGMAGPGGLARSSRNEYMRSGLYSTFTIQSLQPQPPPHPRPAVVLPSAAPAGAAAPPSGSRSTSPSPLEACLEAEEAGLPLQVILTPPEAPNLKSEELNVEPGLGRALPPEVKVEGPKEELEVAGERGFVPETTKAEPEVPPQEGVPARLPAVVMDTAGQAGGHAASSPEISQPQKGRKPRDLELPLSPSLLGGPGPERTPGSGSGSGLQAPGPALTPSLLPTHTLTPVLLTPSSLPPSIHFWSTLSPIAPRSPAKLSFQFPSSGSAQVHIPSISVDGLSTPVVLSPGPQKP
# How it was run: as §1
# GABPA = molecular target: T3, GABPA (Homo sapiens, UniProt Q06546 1-454)
# T3 sequence: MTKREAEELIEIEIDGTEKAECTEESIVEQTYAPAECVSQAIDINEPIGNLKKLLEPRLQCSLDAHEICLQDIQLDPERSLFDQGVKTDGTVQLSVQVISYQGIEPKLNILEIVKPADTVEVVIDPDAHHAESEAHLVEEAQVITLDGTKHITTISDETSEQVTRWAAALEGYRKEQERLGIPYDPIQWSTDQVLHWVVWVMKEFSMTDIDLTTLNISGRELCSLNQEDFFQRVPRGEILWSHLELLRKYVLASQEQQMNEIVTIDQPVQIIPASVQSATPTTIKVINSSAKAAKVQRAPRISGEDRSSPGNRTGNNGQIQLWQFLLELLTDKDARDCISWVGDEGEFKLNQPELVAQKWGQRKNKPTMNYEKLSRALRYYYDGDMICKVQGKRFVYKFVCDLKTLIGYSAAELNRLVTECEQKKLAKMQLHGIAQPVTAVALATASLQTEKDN
# How it was run: as §1
# ERG = molecular target: T4, ERG (Homo sapiens, UniProt P11308 1-479)
# T4 sequence: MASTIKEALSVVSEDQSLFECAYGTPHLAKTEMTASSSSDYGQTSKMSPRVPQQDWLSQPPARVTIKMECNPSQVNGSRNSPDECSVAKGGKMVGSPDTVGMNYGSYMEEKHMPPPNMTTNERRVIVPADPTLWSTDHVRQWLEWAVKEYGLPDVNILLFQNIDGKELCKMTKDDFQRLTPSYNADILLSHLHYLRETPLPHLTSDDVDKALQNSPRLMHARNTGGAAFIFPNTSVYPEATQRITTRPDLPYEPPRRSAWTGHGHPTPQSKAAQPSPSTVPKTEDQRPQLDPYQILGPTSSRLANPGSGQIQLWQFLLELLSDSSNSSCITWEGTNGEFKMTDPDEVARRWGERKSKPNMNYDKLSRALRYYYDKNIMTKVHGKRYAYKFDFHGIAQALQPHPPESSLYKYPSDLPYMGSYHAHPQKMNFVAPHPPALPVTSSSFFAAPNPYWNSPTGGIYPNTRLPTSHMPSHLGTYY
# How it was run: as §1
# ELF1 = ELF1 (Homo sapiens, UniProt P32519 1-619)
# How it was run: as §1
# EHF = molecular target: T5, EHF (Homo sapiens, UniProt Q9NZC4 1-300)
# T5 sequence: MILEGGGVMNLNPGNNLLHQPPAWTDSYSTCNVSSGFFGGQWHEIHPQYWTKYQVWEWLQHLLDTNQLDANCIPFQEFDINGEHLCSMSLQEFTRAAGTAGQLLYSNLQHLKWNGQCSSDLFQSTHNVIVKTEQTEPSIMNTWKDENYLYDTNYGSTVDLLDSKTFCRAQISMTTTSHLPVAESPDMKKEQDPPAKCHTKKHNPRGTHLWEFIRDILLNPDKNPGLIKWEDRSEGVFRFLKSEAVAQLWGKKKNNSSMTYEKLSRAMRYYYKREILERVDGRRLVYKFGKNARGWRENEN
# How it was run: as §1
# SPI1 = SPI1 (Homo sapiens, UniProt P17947 1-270)
# How it was run: as §1
# SPIB = SPIB (Homo sapiens, UniProt Q01892 1-262)
# How it was run: as §1
# ELK3 = molecular target: T6, ELK3 (Homo sapiens, UniProt P41970 1-407)
# T6 sequence: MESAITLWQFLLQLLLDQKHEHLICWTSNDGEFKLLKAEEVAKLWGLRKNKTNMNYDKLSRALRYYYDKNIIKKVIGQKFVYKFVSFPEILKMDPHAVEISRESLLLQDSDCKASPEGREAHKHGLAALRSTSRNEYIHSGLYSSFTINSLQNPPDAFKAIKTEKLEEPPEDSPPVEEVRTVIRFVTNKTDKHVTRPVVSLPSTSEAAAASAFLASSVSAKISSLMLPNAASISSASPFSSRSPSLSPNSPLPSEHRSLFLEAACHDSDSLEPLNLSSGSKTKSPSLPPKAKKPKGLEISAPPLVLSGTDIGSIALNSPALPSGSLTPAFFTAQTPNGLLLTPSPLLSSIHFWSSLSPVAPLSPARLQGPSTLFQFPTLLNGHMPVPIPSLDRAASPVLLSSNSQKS
# How it was run: as §1
# Chain of ELF1 (P32519 whole entry): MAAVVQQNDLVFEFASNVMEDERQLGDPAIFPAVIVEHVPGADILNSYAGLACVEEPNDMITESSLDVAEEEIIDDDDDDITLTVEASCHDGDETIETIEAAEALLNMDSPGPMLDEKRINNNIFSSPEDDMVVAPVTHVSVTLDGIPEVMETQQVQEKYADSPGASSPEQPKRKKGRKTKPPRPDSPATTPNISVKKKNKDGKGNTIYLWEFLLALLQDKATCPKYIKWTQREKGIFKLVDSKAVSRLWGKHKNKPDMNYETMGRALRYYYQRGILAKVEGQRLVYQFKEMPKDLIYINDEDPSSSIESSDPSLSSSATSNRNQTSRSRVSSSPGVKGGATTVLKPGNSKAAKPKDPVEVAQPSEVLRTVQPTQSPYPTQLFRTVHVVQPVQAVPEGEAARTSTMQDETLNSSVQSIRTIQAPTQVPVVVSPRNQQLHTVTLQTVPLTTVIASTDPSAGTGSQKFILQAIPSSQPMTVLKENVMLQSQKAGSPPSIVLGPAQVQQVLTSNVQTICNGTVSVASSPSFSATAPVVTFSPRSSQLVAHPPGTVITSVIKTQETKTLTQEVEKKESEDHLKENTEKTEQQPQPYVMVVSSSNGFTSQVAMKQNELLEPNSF
# Chain of SPIB (Q01892 whole entry): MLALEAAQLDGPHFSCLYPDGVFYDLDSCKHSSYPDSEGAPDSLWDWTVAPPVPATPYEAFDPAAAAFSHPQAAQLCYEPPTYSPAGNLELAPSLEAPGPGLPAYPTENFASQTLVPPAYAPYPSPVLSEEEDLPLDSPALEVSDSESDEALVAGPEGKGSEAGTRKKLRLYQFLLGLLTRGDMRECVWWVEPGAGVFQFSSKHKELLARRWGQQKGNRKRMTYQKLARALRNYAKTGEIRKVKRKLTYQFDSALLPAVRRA
sequence,measurement,setting,value
TATGGC,binding signal,FLI1,"1.19 fold enrichment (6-mer frequency, TF over GST control)"
same,binding signal,ELK1,"1.29 fold enrichment (6-mer frequency, TF over GST control)"
same,binding signal,GABPA,"1.26 fold enrichment (6-mer frequency, TF over GST control)"
same,binding signal,ERG,"1.27 fold enrichment (6-mer frequency, TF over GST control)"
same,binding signal,ELF1,"1.24 fold enrichment (6-mer frequency, TF over GST control)"
same,binding signal,EHF,"1.1 fold enrichment (6-mer frequency, TF over GST control)"
same,binding signal,SPI1,"1.12 fold enrichment (6-mer frequency, TF over GST control)"
same,binding signal,SPIB,"1.18 fold enrichment (6-mer frequency, TF over GST control)"
same,binding signal,ELK3,"1.16 fold enrichment (6-mer frequency, TF over GST control)"
